Only some compounds are listed: those with a hit (about 4.1% of all), similar ones and a draw of the others.
PolyA inhibitor: polyadenylation inhibitors in yeast reporter cells, primary screen, luminescence, S. cerevisiae. S. cerevisiae SKY197-pL101 polyadenylation reporter, beta-gal luminescence; efflux-impaired pdr1/pdr3 knockout yeast; score 100 = 6 SD above DMSO. AID 1875, 2009. activity score, % at 12 µM. hit rate 0.02% among 300,000;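 active means lowest replicate activity score at least 50, where 100 means six control SD above control mean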;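 further: yeast exposed to compound for 9 h at 30 °C; higher score means more reporter readthrough which indicates perturbed polyadenylation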
ALR inh: inhibitors of human ALR sulfhydryl oxidase, primary screen, biochemical, H2O2 detection, HRP-luminol luminescence, single point; hit rate 3.8% among 290,000; purified ALR, DTT oxidation; inhibition, % (concentration not given with the values);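 active means mean replicate inhibition above about 79%, with every replicate also reaching it, limit read from the data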
CaV13 FRET inh: Primary screen for inhibitors of IQ motif and Ca2+-dependent inactivation inhibitor domain binding in CACNA1D, Förster resonance energy transfer in living cells, …; HEK cells, CFP/YFP FRET ICDI-IQ, plate reader, 10 min; percent FRET-ratio fall versus neutral wells; inhibition, % at 12.3 µM; hit rate 0.098% among 340,000; AID 743397;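 active means mean replicate inhibition of at least 30% and at least 1% of replicates passing that level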;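 further: 0% = median of the neutral control wells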
IDE inh: human IDE inhibitors in live cells, primary screen, fluorescence polarization, HEK cells, FAbetaB substrate | Insulin-degrading enzyme (Homo sapiens), P14735 | FAbetaB cleavage | inhibition, % at 5.59 µM | hit rate 0.41% among 320,000;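 active means percent inhibition above the average of all tested compounds plus 3 SD, set per screening campaign, cut at about 16% in these data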;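 further: IDE supplied by intact live HEK cells; FP after avidin binding of uncleaved biotin substrate so inhibition keeps polarization high; 0% = DMSO wells and 100% = 60 µM reference IDE inhibitor Ii1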
Target sequence (P14735 whole entry, looked up): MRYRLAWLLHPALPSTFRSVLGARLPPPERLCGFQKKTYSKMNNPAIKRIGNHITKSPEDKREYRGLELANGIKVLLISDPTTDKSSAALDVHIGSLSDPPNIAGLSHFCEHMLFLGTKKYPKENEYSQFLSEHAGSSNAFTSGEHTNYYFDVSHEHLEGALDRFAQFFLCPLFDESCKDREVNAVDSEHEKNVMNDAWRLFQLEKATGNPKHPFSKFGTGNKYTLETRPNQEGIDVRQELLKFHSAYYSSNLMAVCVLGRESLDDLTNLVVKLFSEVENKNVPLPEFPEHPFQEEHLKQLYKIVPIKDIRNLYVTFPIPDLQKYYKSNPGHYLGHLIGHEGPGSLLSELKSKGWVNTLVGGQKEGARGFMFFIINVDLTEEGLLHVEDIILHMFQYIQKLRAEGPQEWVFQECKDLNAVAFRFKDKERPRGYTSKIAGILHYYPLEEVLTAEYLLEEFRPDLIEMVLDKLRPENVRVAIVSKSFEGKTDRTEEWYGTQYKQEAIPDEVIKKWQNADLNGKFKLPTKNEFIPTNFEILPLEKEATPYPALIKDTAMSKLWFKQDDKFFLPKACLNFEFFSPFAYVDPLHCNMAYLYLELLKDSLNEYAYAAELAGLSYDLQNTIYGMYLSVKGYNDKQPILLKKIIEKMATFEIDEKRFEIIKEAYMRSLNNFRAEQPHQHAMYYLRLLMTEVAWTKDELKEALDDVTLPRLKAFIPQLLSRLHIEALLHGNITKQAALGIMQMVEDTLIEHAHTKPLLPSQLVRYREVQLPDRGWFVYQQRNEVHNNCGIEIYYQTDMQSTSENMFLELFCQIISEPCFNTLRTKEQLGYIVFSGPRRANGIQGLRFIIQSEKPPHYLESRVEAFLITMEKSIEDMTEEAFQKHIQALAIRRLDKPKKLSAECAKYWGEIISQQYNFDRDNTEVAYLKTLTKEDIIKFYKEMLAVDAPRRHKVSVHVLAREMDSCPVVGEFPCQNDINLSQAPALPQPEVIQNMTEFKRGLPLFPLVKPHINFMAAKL
M18AAP inhibitor: PfM18AAP inhibitors, malaria aminopeptidase, primary screen, biochemical, QFRET, recombinant enzyme. M18 aspartyl aminopeptidase (Plasmodium falciparum 3D7). H-Glu-NHMec fluorogenic cleavage. inhibition, % at 7.35 µM. hit rate 1.2% among 290,000;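 active means inhibition above the campaign mean inhibition over all tested compounds plus 3 SD, cut at about 28% in these data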;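 further: 0% = plate median of test compound wells and 100% = 2 mM ZnCl2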
IDE cell activ: human IDE activators in live cells, primary screen, fluorescence polarization, HEK cells, FAbeta-B substrate. FAbeta-B cleavage; 0% vehicle, 100% cell-free pure enzyme wells. hit rate 0.073% among 340,000. activation, % at 5.96 µM;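 active means activation above the mean of all tested compounds plus 3 SD, set per screening campaign, cut at about 17% in these data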
* hit, by the source's call; ? = inconclusive; / = no result given.

SMILES	PolyA inhibitor	ALR inh	CaV13 FRET inh	IDE inh	M18AAP inhibitor	IDE cell activ
NNC(=O)Cn1nc(-c2ccccc2)c2ccccc2c1=O	1	0	-19	/	2	0
Cc1sc2nc(SCC(=O)C(C)(C)C)n(Cc3ccco3)c(=O)c2c1C	-18	-7	-4	-2	-15	1
COC(=O)c1ccc(C(=O)N2CCCC(Nc3ccc(F)c(F)c3)C2)cc1 (centres undefined)	-11	8	-8	-1	-1	-1
CSC(=NCc1ccco1)NC#N	2	-16	-20	-1	-6	11
Cc1cc(=O)oc2c(C)c3occc3cc12	-1	8	-5	2	1	5
CCN(CC)S(=O)(=O)c1cc(NC(=O)CCn2[nH]c(=O)ccc2=O)ccc1C	/	0	-5	-3	/	2
CC(C)(C)S(=O)(=O)N1Cc2cc(CO)ccc2[C@H]1CCO	/	/	-6	/	/	/
O=C(CCS(=O)(=O)c1ccc(Br)cc1)N1CCN(c2ccccc2Cl)CC1	4	-9	-3	4	-2	3
Cc1cc(=O)[nH]c(SCc2ccccc2)n1	-5	0	-1	6	-17	-5
CCOC(=O)C1CCCN(C(=O)c2ccc3ncsc3c2)C1 (centres undefined)	/	96*	-5	1	/	5
Cc1cc(C)nc(SCc2csc(-c3ccccc3)n2)n1	4	99*	-7	11	1	7
Nc1c(O)ccc2c1C(=O)c1ccccc1C2=O	-20	99*	-2	0	9	/
COCCn1c(SCC(=O)c2cccc(OC)c2)nnc1-c1ccco1	-10	93*	/	4	2	7
Cc1ccc(S(C)(=O)=O)cc1C(=O)Nc1ccc(S(=O)(=O)Nc2nccs2)cc1	/	97*	-5	-1	/	6
COc1ccc(-c2oc3cc(O)c(OC)c(O)c3c(=O)c2OC)cc1	-13	23	/	9	/	9
CCOc1cccc(C(=O)N(Cc2cccc(F)c2)C2CCS(=O)(=O)C2)c1 (centres undefined)	-2	13	-2	1	2	8
C/C(Cc1ccccc1)=N\NC(=O)CNC(=O)c1ccc(C(C)(C)C)cc1	-19	0	3	0	-10	2
COc1ccc(C(C(=O)Nc2ccc(C(C)C)cc2)N(Cc2ccco2)C(=O)CC2NC(=O)NC2=O)cc1 (centres undefined)	-4	-13	-3	-4	-17	-2
Cc1nc(-c2ccccc2)nn1-c1ccc([N+](=O)[O-])cc1	-14	-11	-19	3	/	/
COc1ccc(N=c2scc(C)n2CCCN2CCCC2=O)cc1	6	100*	-6	3	13	1
CCN(Cc1nc2ccccc2n1C)c1ccccc1	-9	99*	-3	-1	-6	2
OCC1OC(n2nnc3ccccc32)C(O)C(O)C1O (centres undefined)	-1	-4	-4	0	-5	2
Cc1ccc2nccc(C(=O)N3CCCC(Nc4ccc(C)c(C)c4)C3)c2c1 (centres undefined)	8	99*	-5	-2	16	2
COc1cc(/C=N/NS(=O)(=O)c2ccc(C)c([N+](=O)[O-])c2)cc([N+](=O)[O-])c1O	1	93*	-6	4	9	2
CCS(=O)(=O)C1=NN2C(=N)/C(=C\c3ccc(OS(=O)(=O)c4ccccc4)c(OC)c3)C(=O)N=C2S1	1	?	/	4	-12	/
SMILES	PolyA inhibitor	ALR inh	CaV13 FRET inh	IDE inh	M18AAP inhibitor	IDE cell activ
O=C(O)c1cccc(S(=O)(=O)Nc2ccc3oc(=O)sc3c2)c1	-15	7	/	10	42*	2
O=C(CCN1C(=O)/C(=C/c2ccco2)SC1=S)Nc1ccc(C(=O)O)c(O)c1	31	/	-4	2	28*	-2
CC(=O)Nc1cccc(NC(=O)CSc2nc(=O)n(Cc3ccccn3)c3c2CCC3)c1	28	98*	-7	-5	/	3
Oc1c(C=NCc2ccccc2)sc2ccccc12	-16	48	-4	9	-6	-3
CC1(C)NC(=O)N(CCCC(=O)Nc2ccc(C(F)(F)F)cc2)C1=O	/	/	-5	-7	/	0
Cc1ccc(-c2nc(CSCC(=O)NCC3CCCO3)c(C)o2)cc1 (centres undefined)	6	95*	-2	7	-1	1
Clc1ccc(/C=N/Nc2ncnc3nc[nH]c23)cc1	-1	93*	-2	-1	0	1
Cc1[nH]c2ccccc2c1C(=O)CN1CCSCC1	5	97*	/	-5	-4	5
COC(=O)[C@]12C[C@H](CC(=O)N3CCC(c4ccccc4)CC3)C(=O)N(CCC3=CCCCC3)C1=C[C@H](C(C)(C)C)O[C@@H]2C	/	/	-11	/	/	/
COc1cccc(C(=O)Nn2cnnc2)c1	12	1	-6	1	30*	2
CC(=O)NS(=O)(=O)c1ccc(N=c2ssc3c2-c2ccc(C)cc2NC3(C)C)cc1	8	100*	-4	2	10	-3
O=C(O)CN1C(=O)C2C3CCC(C3)C2C1=O (centres undefined)	/	/	-6	/	/	/
O=C1CSC2=NCN(c3ccc4c(c3)OCO4)CN12	21	2	-4	1	-1	4
Cc1cc(=O)[nH]c(SC(C)C(=O)Nc2cccc3ccccc23)n1 (centres undefined)	15	-12	-7	10	-7	-2
Cc1ccc(-n2c(Cl)c(Cl)nc(Cl)c2=O)cc1	/	97*	/	1	-106	-3
Cc1sc(NC(=O)CSc2nc(O)cc(=O)[nH]2)nc1-c1ccccc1	2	99*	-4	-2	3	2
Cn1c(CS/C(N)=N/N=C/c2ccccc2)c(Br)c(=O)n1-c1ccccc1	7	98*	-6	2	15	-12
CC(=O)Nc1nc2ccccc2n1CCOc1ccccc1	-7	-5	0	0	-12	4
CCOC(=O)c1sc(N)c(C(=O)Nc2ccccc2OC)c1C	-4	-6	-1	5	23	-8
CC(C)(C)c1cc(CCC(=O)NNC(=S)NC(=O)c2ccccc2)cc(C(C)(C)C)c1O	2	22	/	-1	29*	3
O=C(CCS(=O)(=O)c1ccccc1)N(CCCN1CCOCC1)c1nc2ccccc2s1	-18	98*	-6	6	/	-5
COC(=O)c1ccc(C(=O)Nc2ccc(N)cc2N)cc1	4	92*	/	4	3	-3
COc1ccc(C(=O)Nc2nc(C)c(C)s2)cc1OC	7	99*	1	3	-3	7
CCn1c(/C=C/c2c[nH]c3ccccc23)nc2ccccc2c1=O	-5	9	-104	-7	-1	-2

Screening results: PubChem BioAssay, several laboratories
